The whole screen tested about 68,000 compounds, of which about 2,700 (4%) showed an effect of 50% or more. This excerpt belongs to a sample that is enriched for strong results.

For the assay, the system named is Plasmodium berghei. Put plainly: Screen against P. berghei liver stage (PbLuc), transformed with Luciferase, at 2uM. Particulars: tested at 2 uM. Format: functional, HepG2.
In the case of `CNc1[nH]nc(N)c1NC(=O)c1ccccc1`, the INHIBITION turned out to be -11.22%.
`CC(C)(CNc1ccc2ccc(F)cc2n1)NS(C)(=O)=O`: the INHIBITION is on record as 5.92%.
The same measure for `CN(C)CCC1CCCCN1Cc1cnc(-c2ccccn2)nc1` (stereo not given): 53.12%.
For `O=C(NC[C@H]1OC[C@@H](NC2CCC(F)(F)CC2)[C@@H]1O)N1CCOCC1` the value was 11.43%.
The same measure for `Cc1noc(C)c1CCC(=O)N1CCCCC1CNS(C)(=O)=O` (stereo not given): -3.46%; for `c1cnc(N2CCC3(CC2)CN(CC2CC2)c2ccccc23)nc1`: -59.24%.
Turning to `COC(=O)c1cccc2nc([C@H]3CCN(Cc4ccccc4)C3)oc12`, the INHIBITION was 1.29%.
For `Cc1cccc(CN2CCc3c(nc(N4CCC(C)CC4)[nH]c3=O)C2)n1` the value was 23.94%.
Regarding `O=C(Nc1ccccn1)NC(CCCO)c1ccccc1` (stereo not given), the INHIBITION was determined as -67.62%.
For `CC(C)Cc1cc(NC(=O)c2ccc3[nH]nnc3c2)n(C)n1` the value was 50.61%.
In the case of `CSc1c(CC(=O)O)n(C)c2ccccc12`, the INHIBITION is on record as -18.52%.
For `c1ccc(C2CCCCN2Cc2nc(-c3cnccn3)no2)nc1` (stereo not given) the value was 6.92%; for `Cn1nccc1C1CCN(CC(=O)NCC2CC2)CC1`, 7.71%.
Consider `Cn1cc(C(=O)Nc2ccc3c(c2)CN(C(=O)C2CC2)CC3)nn1`, for which the INHIBITION was 0%.
In the case of `N#Cc1cccc(N2CC3(CCN(C(=O)c4ccncc4)C3)CC2=O)c1` (stereo not given), the INHIBITION was found to be 53.77%.
For `CC(=O)N1CC2(CCCC2)c2ccccc21` the value was 3.01%; for `CC1(CO)COC(Cc2ccc(Cl)cc2)=N1` (stereo not given), -6.98%.
The same measure for `c1cnc2c(c1)nc1n2[C@@H](CNCc2nccs2)COC1`: -111.95%; for `Cc1cc(C(F)(F)F)nn1CCNC(=O)C(C)n1ccnc1C(C)C` (stereo not given): -4.93%.
As to `Cc1ncsc1CNC(=O)N1CCN(Cc2ccccc2)CC1C` (stereo not given), the INHIBITION is reported as 51.4%.
`O=C(c1ccoc1)N1C[C@H]2CC[C@@]3(N=C(c4ccccc4)NC3=O)[C@H]2C1`: the INHIBITION stood at -1.45%.
In the case of `Cc1ccc(NC(=O)CNC(C)CN2CCOCC2)c(F)c1` (stereo not given), the INHIBITION was determined as 21.24%.
In the case of `CC(C)COC(C)C(=O)N1CCCCC1` (stereo not given), the INHIBITION is on record as 30.68%.
The same measure for `CSC(C)(C)CNC(=O)NCc1cccc(-n2cncn2)c1`: 54.29%.
With `CNC(=O)N1CC[C@H]2N(C)CC[C@@]2(C(=O)Nc2ccccc2)CC1`, the INHIBITION is 62.13%.
With `CC(C)c1noc(-c2ccc(NC(=O)NCC(O)C(C)C)cc2)n1` (stereo not given), the INHIBITION is -10.44%.
Take `CC(C)CC(C)NCCCN1CCCN(C)CC1` (stereo not given): the INHIBITION is given as 19.13%.
The same measure for `COCc1nn(C(C)C)c2c1CCN(Cc1ccoc1)C2`: 6.35%.
With `CC(C)n1[nH]c(=O)c2c1NC(=O)CC2c1cccnc1` (stereo not given), the INHIBITION was found to be -35.44%.
For `Cc1c(Cl)c(C(=O)N2CC(c3cccnc3)C2)nn1C` the value was 7.62%.
For `CC[C@@H]1N(Cc2ccsc2)CCC[C@]12CCC(=O)N2C`, the INHIBITION is given as 62.46%.
As to `Cc1cc(C)c2nc(CN3CCCC(c4cc[nH]n4)C3)cc(O)c2c1` (stereo not given), the INHIBITION was -45.64%.
Take `O=C1C[C@H]2[C@@H](CCN2C(=O)Cc2cccs2)N1Cc1ccncc1`: the INHIBITION worked out at 17.77%.
For `CCOc1ccccc1CNC(=O)N1CCC(n2cncn2)CC1` the value was -111.08%; for `Cc1c[nH]cc1C(=O)N1CCN(CCc2cccs2)CC1`, -14.3%.
`CN(C)C(=O)CN1CCCCC1c1nc(N)ncc1-c1ccccc1` (stereo not given): the INHIBITION is given as -19.81%.
As for `Cc1cscc1-c1nc(C2CCOC2)no1` (stereo not given), the INHIBITION is reported as 10.22%.
As for `CCc1nc(C)sc1CN1CC[C@](O)(CC)[C@H](O)C1`, the INHIBITION is reported as 20.36%.
For `CCN1CC2(CC1=O)CN(C(=O)c1cccs1)CCN(C(=O)N(C)C)C2` (stereo not given) the value was -48.39%.
On to `COCCC1COC2(CCN(C(=O)c3ccsc3)CC2)C1` (stereo not given), for which the INHIBITION amounted to 56.71%.
Consider `Cc1ccc(N(CC(=O)N2CCCCC2)C(=O)C2CCCO2)cc1` (stereo not given), for which the INHIBITION was found to be -82.35%.
For `Cc1cc(CN2CCN(C(=O)NCc3c(C)noc3C)CC2)on1` the value was 70.27%; for `Cc1csc(C(C)(C)NCCOc2ccc(CC#N)cc2)n1`, 30.06%; for `COc1cc(N2CCC3(CCCN(C(=O)c4cnccn4)C3)C2)ncn1` (stereo not given), -42.01%.
As to `Cc1nccc(-c2ccccc2)c1C(=O)N1CC[C@](C)(O)C(C)(C)C1`, the INHIBITION is on record as 48.93%.
On to `Cc1nc(C)n(CC2CCCN(CCOc3ccc(F)cc3)C2)n1` (stereo not given), for which the INHIBITION was found to be -23.18%.
For `Cc1ccc(CN2CC[C@H](O)[C@@H](n3ccc(=O)[nH]c3=O)CC2)cc1` the value was 29.89%.
Turning to `CN(C)CCCN1CC2(CCN(C(=O)C3(C)CCCCO3)CC2)OC1=O` (stereo not given), the INHIBITION amounted to -64.97%.
The same measure for `O=C(NC1CC1)[C@H]1C[C@H]2OCC[C@H]2N(CC2CC2)C1`: 28.49%.
The same measure for `O=C(NC1CCC1)[C@@H]1CCO[C@@H]2CCN(C3CCCC3)C[C@H]21`: 51.26%; for `O=C1Nc2ccccc2C12CCN(Cc1nccs1)CC2`: 21.61%; for `CN1CC2(CCN(C(=O)COc3ccc(Cl)cc3Cl)CC2)OC1=O`: 16.37%.
As for `CC(=O)N1CCC2(CC1)CN(C(=O)c1cccc3[nH]ccc13)CCO2`, the INHIBITION came to 37.41%.
For `Cc1c(C)n2c(SCC(=O)N3CCOCC3)nnc2[nH]c1=O` the value was 33.59%.
Take `O=C1CCCN1Cc1nnc(SCc2ccc3c(c2)CCC3)o1`: the INHIBITION came out at 52.31%.
